# Screening results deposited in PubChem BioAssay by National Center for Advancing Translational Sciences (NCATS).
# The list is not random: actives were taken first. Their share in the collection is about 9.9%.
# IL-1B inflam inh: blocks inflammasome-driven IL-1 beta release | THP-1 LPS/ATP IL-1B secretion, AlphaLISA, 16 h; hits give low values | activity change, % at 57.5 µM | 360,000 tested, 4.7% active | AID 743279; in the data active = activity change below about -50%; inconclusive = mostly about -30% to -49%; note: % is set by controls: 0 for no effect and ±100 for the full control effect
#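 Secreted IL-1B measured by AlphaLISA bead assay after 16 h compound exposure of THP-1 cells; compounds (final up to 57.5 uM) added 1 h before LPS (250 ng/mL) and ATP (1.25 mM) stimulation; lower signal means less secretion.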
# KB-V1 MDR tox: KB-V1 MDR subline cytotoxicity; KB-V1 MDR cells viability, CellTiter-Glo, 72 h; Potency, µM (series often up to 46.1 µM), actives largely listed as cytotoxic; 400,000 tested, 3.4% active; note: potency is the fitted concentration of half-maximal effect; % is set by controls: 0 for no effect and ±100 for the full control effect; nearly all actives have a fitted effect of over 60% in size
#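 Potencies derive from concentration-effect curves fitted to normalized luminescence (CellTiter-Glo) of KB-V1 cells treated for 72 h at 37 degrees C in phenol-red-free DMEM containing 10% FBS.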
# SW480 rerep: DNA re-replication induction in SW480 cells; SW480 DNA re-replication, Hoechst DNA content imaging, 48 h; Potency, µM (doses to about 46.1 µM), inactives show at the highest dose re-replication activation, actives largely listed as activators; AID 624297; 340,000 tested, 1.8% active; note: potency is the fitted concentration of half-maximal effect; % of control where 0% means no effect; nearly all actives have a fitted effect of over 55% in size
#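 SW480 cells exposed to compounds for 48 hr at 37 C, 5% CO2, then Hoechst-stained 40 min. Nuclear DNA content imaged by fluorescence scanning (405 nm excitation, 500-530 nm emission); re-replication scored as increased high-intensity nuclei.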
# KB-3-1 tox: kills parental KB-3-1 adenocarcinoma cells; KB-3-1 viability, CellTiter-Glo ATP luminescence, 72 h; 400,000 tested, 1.4% active; Potency, µM (highest dose often 46.1 µM), usual class: cytotoxic; note: potency is the fitted concentration of half-maximal effect; % is set by controls: 0 for no effect and ±100 for the full control effect; nearly all actives have a fitted effect of over 60% in size
#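 KB-3-1 parental drug-naive adenocarcinoma cells in DMEM/10% FBS, incubated 72 h at 37 C with pin-transferred compounds across a concentration series. Viability by CellTiter-Glo luminescence; concentration-response curves fitted after normalization.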
# MCF10A rerep: induces DNA re-replication in MCF 10a normal breast cells; AID 624296; Potency, µM (series often up to 46.1 µM), for the others: at the top dose activity, positive = re-replication, most hits filed as activators; 350,000 tested, 2.9% active; MCF 10A DNA re-replication, Hoechst nuclear intensity, 48 h; note: potency is the fitted concentration of half-maximal effect; % of control where 0% means no effect; nearly all actives have a fitted effect of over 50% in size
# An asterisk follows results filed as active; i = inactive; ? = inconclusive; . = not tested or not shown; [ ] = remark or other dose. Unless noted, calls come from the whole dose curve; as a rule, active = well fitted curve in the direction sought with a large enough effect; inconclusive = small, poorly fitted or top-dose-only effect, or another doubt; inactive = no such curve, though single readings can be large; an effect the other way counts as inactive or inconclusive.
SMILES,IL-1B inflam inh,KB-V1 MDR tox,SW480 rerep,KB-3-1 tox,MCF10A rerep
c1c2c(cc3sc(N4CCCCC4)nc13)OCO2,-12,?,-2%,9.2µM*,9%
CCCCCNC(=O)C(c1ccnc2ccccc12)n1c(=O)c(-c2cc3ccccc3[nH]2)nc2ccccc21 (stereo not drawn),-12,?,.,i,.
Cc1cc(Br)c(OCC(=O)NN)c2c1CCC2,19,?,31%,i,15µM*
COc1ccc(-c2nc(CSCC(=O)NCc3ccco3)c(C)o2)cc1,-5,13µM*,-7%,i,-1%
Cc1ccc(C)c(OCC(O)CN2CCC(Cc3ccccc3)CC2)c1 (stereo not drawn),-60*,i,-4%,?,-3%
Fc1ccc2c(c1)C(c1ccncc1)=NNC(c1ccccc1)=N2,-4,i,-3%,i,-4%
COC(C(=O)NNC(=O)CCc1ccccc1)c1ccccc1 (stereo not drawn),41,i,-8%,i,0%
Cc1c(N/N=C(\C#N)C(=O)c2ccccc2)c(=O)n(-c2ccccc2)n1C,106,?,?,?,16%
COC(=O)[C@H](Cc1ccccc1)NC(=O)CC[C@H]1O[C@@H](n2ccc(=O)[nH]c2=O)[C@H](O)[C@@H]1O,20,i,.,i,.
Cc1cccc(S(=O)(=O)c2c(N)n(Cc3ccco3)c3nc4ccccc4nc23)c1,0,18µM*,18%,?,?
Cc1ccc2nc(/C(C#N)=C/c3cccc(Br)c3)[nH]c2c1,.,?,.,i,.
Cc1cc(CNC(=O)c2cccc([N+](=O)[O-])c2C)c2ccccc2n1,-10,5.8µM*,13%,i,-2%
Cc1ccc2c(C(=O)CCl)c(C)[nH]c2c1,-98*,?,?,13µM*,18µM*
COc1ccccc1C1CCN(Cc2ccc3ccccc3c2)CC1,-61*,i,-1%,i,?
NC(=S)N/N=C1/CCSc2ccc3ccccc3c21,-95*,?,-3%,i,?
COc1ccc(CNC(=O)c2ccccc2NC(=O)C2=C(C)OCCS2)cc1,-15,i,.,i,.
Cc1ccnc(NS(=O)(=O)c2ccc(NS(=O)(=O)c3ccc(Br)cc3)cc2)n1,5,i,-6%,i,2%
COc1ccc(CN2CC[C@H]3C=CC[C@@H](C(=O)NC4CCCCC4)[C@H]3C2=O)cc1OC,.,i,.,i,.
Cc1cccc(CCN(C(=O)c2snc(C(N)=O)c2N)C(C(=O)NCC2CCCO2)c2ccc(F)cc2)c1 (stereo not drawn),-52*,21µM*,?,i,?
COc1ccccc1N(Cc1cc(=O)[nH]c2ccccc12)C(=O)c1ccc([N+](=O)[O-])cc1,7,i,3%,i,-3%
Cc1ccccc1NC(=O)/C=C/c1cccc(C(F)(F)F)c1,-57*,i,2%,i,-2%
Cc1cc(/C=N\NC(=O)CC(=O)NC2CCCCC2)c(C)n1-c1cccc(Cl)c1Cl,-5,23µM*,?,?,?
COc1ccc(CN(C(=O)c2cccs2)C(C(=O)NC2CCCCC2)c2ccc3ncccc3c2)cc1 (stereo not drawn),0,?,-2%,i,-3%
COC(=O)c1cc(CNC(=O)c2ccc(N3CCCC3)c([N+](=O)[O-])c2)ccc1OC,-9,?,-4%,i,-34%
COc1ccc(S(=O)(=O)N2CCOCC2)cc1NC(=O)COc1ccc(C)cc1,-51*,.,9%,.,-3%
SMILES,IL-1B inflam inh,KB-V1 MDR tox,SW480 rerep,KB-3-1 tox,MCF10A rerep
Cc1ccc(C)c(N(CC(=O)NCc2ccco2)C(=O)CCC(=O)Nc2nccs2)c1,.,i,-34%,i,-1%
CCCn1nc(NC(=O)c2ccco2)c2cc3ccc(C)cc3nc21,-12,i,13µM*,i,?
CC(/C=C1\SC(=S)N(NC(=O)c2ccccc2C)C1=O)=C\c1ccccc1,5,i,-15%,i,10µM*
Cc1ccc(OCCSCc2nnc(NC(=O)Nc3cccc(Cl)c3)s2)cc1,-4,?,-2%,5.8µM*,?
O=c1c2c(-c3ccc(Cl)cc3)csc2nc2n1CCC2,0,18µM*,8%,i,11%
Cc1ccc(-c2cnc(NC(=O)c3cccc(Br)c3)s2)c(C)c1,-58*,?,?,i,-6%
O=C1c2cccc3cccc(c23)C(=O)N1CCN1CCN(CC(O)COc2ccc3ccccc3c2)CC1 (stereo not drawn),-2,?,?,?,?
COCCCNCCOc1ccccc1-c1ccccc1,-30,i,-2%,i,2%
COc1ccccc1NC(=S)N(Cc1cccs1)C1CCCC1,-63*,i,-5%,i,11%
CC(C)(C)OC(=O)NCCCCCNC(=O)c1[nH]cnc1C(=O)N[C@@H](Cc1ccccc1)C(=O)OC(C)(C)C,-19,i,?,i,?
CCCC(=O)Nc1ccc(Cc2ccc(NC(=O)CCC)c(C(=O)O)c2)cc1C(=O)O,6,i,-5%,i,-1%
CN(CC(=O)NCc1ccco1)CC(=O)Nc1cc(S(C)(=O)=O)ccc1Cl,3,i,-512%,i,1%
C=CCn1c(SCc2c(C)noc2C)nc2cc(C(=O)O)ccc2c1=O,31,?,?,?,2.9µM*
CN1C(=S)SC(C)(C)C1N(O)C(=O)Nc1ccc(Cl)cc1 (stereo not drawn),-22,i,-6%,i,-4%
CCOc1ccc(C2=Nc3ccccc3C(c3ccc(N4CCOCC4)cc3)=NN2)cc1,-12,4.1µM*,21µM*,16µM*,16µM*
CC(C)C(=O)NCC(c1ccc2c(c1)OCO2)N1CCN(c2ccccc2F)CC1 (stereo not drawn),.,i,.,i,.
CCOC(=O)c1c(NC(=O)Nc2ccc(C)cc2)sc2c1CCN(C)C2,.,i,18µM*,i,?
Cc1ccc(CSCc2ccc(C(=O)NCCC(C)C)o2)cc1,-66*,i,6%,i,?
Cn1nc(C(=O)NCc2ccccc2)c2ccccc2c1=O,34,i,-1%,i,20%
C=CCN1C(=O)/C(=C/c2ccc(O)cc2)S/C1=N/c1nccs1,?,i,5%,i,23µM*
O=c1c2c(-c3cccs3)csc2ncn1/N=C/c1ccc(OC(F)F)cc1,-28,15µM*,-1%,i,-1%
Clc1ccc(Cn2nc(-c3ccccc3)nc2-c2ccccc2)cc1,-29,i,3%,i,?
O=C(Nc1cccc2c1C(=O)NC2=O)c1ccccc1[N+](=O)[O-],-14,i,21µM*,i,18%
Cc1cc2oc(=O)c(CC(=O)NCCCO)c(C)c2c2occ(C(C)(C)C)c12,-2,i,5%,i,20%
